# Pol eta inh-1 – qHTS for Inhibitors of Polymerase Eta; AID 588591, 2011; Potency, µM (doses to about 114 µM), for the others: at the highest dose activity change, negative = inhibition, hits mostly inhibitors; recombinant Pol eta, fluorescent DNA replication assay; actives 1.2% (n = 390,000); further: potency means the concentration at half of the fitted maximal effect; on the % scale 0 is the no-effect control and ±100 the full control effect
#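 Fluorescent replication assay: 50 nM final substrate added after a 15 min room-temperature compound preincubation with 10 nM enzyme. Signal taken at 0 min and again at 10 min.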
# Pol kappa inh-1 – qHTS for Inhibitors of Polymerase Kappa. actives 0.53% (n = 400,000). DNA polymerase kappa (Homo sapiens), Q9UBT6. Potency, µM (titrated, usually from 107 µM), for inactives: at the highest dose activity, negative = inhibition, most hits filed as inhibitors. AID 588579, 2011. purified Pol kappa, fluorescent DNA synthesis assay, 10 min; further: potency means the concentration at half of the fitted maximal effect; on the % scale 0 is the no-effect control and ±100 the full control effect
#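 Readout: fluorescence, taken kinetically at 0 and 10 min. Conditions: 10 nM Pol kappa, 15 min RT compound preincubation, 50 nM substrate final. Controls: enzyme-free buffer wells.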
# WRN inhibitor – qHTS for Inhibitors of WRN Helicase; Bifunctional 3'-5' exonuclease/ATP-dependent helicase WRN (Homo sapiens), Q14191; actives 0.46% (n = 360,000); Potency, µM (highest dose often 114 µM), for the others: at the top dose activity change, negative = inhibition, most hits filed as inhibitors; WRN helicase unwinding, fluorescent forked duplex, kinetic; further: potency means the concentration at half of the fitted maximal effect; on the % scale 0 is the no-effect control and ±100 the full control effect; nearly all actives have a fitted effect of over 55% in size
#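 WRN at 20 nM final was preincubated with compound for 15 min at room temperature; reaction started with 100 nM forked duplex oligonucleotide carrying fluorophore and quencher plus 2 mM ATP (final). Unwinding followed kinetically by red fluorescence (ex 525/em 598 nm).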
# POLI inh – qHTS for Inhibitors of Polymerase Iota; actives 1% (n = 390,000); AID 588590, 2011; Pol iota fluorescent replication assay, 10 min; Potency, µM (top dose mostly 115 µM), for the others: at the top dose activity, negative = inhibition, hits mostly inhibitors; DNA polymerase iota (Homo sapiens), Q9UNA4; further: potency means the concentration at half of the fitted maximal effect
#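 Fluorescent replication assay read twice, at 0 min and 10 min after adding 50 nM (final) substrate. Enzyme (10 nM) and compounds were first incubated 15 min at room temperature; enzyme-free buffer wells were negative controls.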
# Pol beta inh – qHTS Assay for Inhibitors of DNA Polymerase Beta. P06746. Pol beta primer extension/strand displacement, fluorescence kinetic. Potency, µM (top dose mostly 114 µM), for the others: at the highest dose activity change, negative = inhibition, hits mostly inhibitors. actives 1.3% (n = 340,000). AID 485314, 2010; further: potency means the concentration at half of the fitted maximal effect; on the % scale 0 is the no-effect control and ±100 the full control effect
#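 Enzyme-only controls used 10 nM Pol beta; buffer lacking enzyme served as negative control. Compound preincubated 15 min, then 50 nM substrate added; 0 and 10 min reads at room temperature.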
# FEN1 inhibitor – qHTS Assay for the Inhibitors of Human Flap endonuclease 1 (FEN1); actives 0.35% (n = 390,000); Potency, µM (titrated, usually from 114 µM), inactives show at the highest dose activity change, negative = inhibition, actives largely listed as inhibitors; Recombinant FEN1 flap cleavage, fluorescence, 15 min; further: potency means the concentration at half of the fitted maximal effect; on the % scale 0 is the no-effect control and ±100 the full control effect; nearly all actives have a fitted effect of over 65% in size
#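 Read-out was taken twice, immediately and after 15 min, following addition of 50 nM substrate to 10 nM FEN1 that had sat with test compound for 15 min at room temperature. Curves came from a four-parameter Hill model.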
# PGK validate – qHTS for inhibitors of Phosphogylcerate Kinase: Hit Validation Screen; shares compounds with Pol kappa inh-1; TbPGK coupled GAPDH assay, Kinase-Glo luminescence; Potency, µM (series often up to 57.5 µM), for inactives: at the highest dose activity change, negative = inhibition, actives largely listed as inhibitors; actives 79% (n = 500); AID 686980, 2013; further: potency means the concentration at half of the fitted maximal effect; on the % scale 0 is the no-effect control and ±100 the full control effect; nearly all actives have a fitted effect of over 65% in size
# Pol iota confirm – qHTS for Inhibitors of Polymerase Iota: Confirmatory Assay for Cherry-picked Compounds; Pol iota primer extension, TAMRA/BHQ fluorescence; actives 77% (n = 1,500); shares compounds with Pol kappa inh-1; Potency, µM, hits mostly inhibitors; AID 720496, 2013; further: potency means the concentration at half of the fitted maximal effect
# GALK confirm – Confirmation Assay for Inhibitors of Human Galactokinase (GALK). AID 2015, 2009. Potency, µM (top dose mostly 115 µM), without a hit: at the highest dose activity, negative = inhibition, hits mostly inhibitors. actives 70% (n = 150). purified GALK, Kinase-Glo ATP depletion luminescence. shares compounds with Pol eta inh-1
# Redox cycling – Confirmatory Assay for Inhibitors of Human Galactokinase (GALK): Phenol-HRP redox assay counterscreen | actives 40% (n = 150) | shares compounds with Pol eta inh-1 | Phenol red-HRP H2O2 redox cycling, absorbance 600 nm | Potency, µM (titrated, usually from 115 µM), without a hit: at the top dose activity change, negative = H2O2 signal, actives largely listed as inhibitors
# HEK293 tox – Secondary Assay for Inhibitors of Human Galactokinase (GALK): HEK-293 Cell Viability Assay; shares compounds with Pol eta inh-1; HEK-293 viability, ATP luminescence (CellTiter-Glo), 24/48 h; Potency, µM (top dose mostly 46.1 µM), for inactives: top-dose activity change, negative = cytotoxicity, hits mostly inhibitors; actives 10% (n = 170); further: potency means the concentration at half of the fitted maximal effect; on the % scale 0 is the no-effect control and ±100 the full control effect
# Pol kappa inh-2 – qHTS for Inhibitors of Polymerase Kappa: Confirmatory Assay for Cherry-picked Compounds. actives 76% (n = 920). Potency, µM, usual class: inhibitors. shares compounds with Pol eta inh-1. purified Pol-kappa, fluorescent strand-displacement substrate; further: potency means the concentration at half of the fitted maximal effect
# Pol eta inh-2 – qHTS for Inhibitors of Polymerase Eta: Confirmatory Assay for Cherry-picked Compounds; shares compounds with Pol eta inh-1; Pol eta primer extension, TAMRA/BHQ fluorescence, 10 min; Potency, µM, hits mostly inhibitors; actives 64% (n = 2,600); AID 720502, 2013; further: potency means the concentration at half of the fitted maximal effect
# * marks the source's active call; other numbers are inactive results; u = inconclusive; x = no result shown; [ ] = dose if it differs, or a comment. The list is not random: actives were taken first. Their share in the collection is about 2.4%. The call rests on the fitted dose curve; in most records, active means well fitted curve in the direction sought with a large enough effect; inconclusive means small, poorly fitted or top-dose-only effect, or another doubt; inactive means no such curve, though single readings can be large; an effect the other way counts as inactive or inconclusive.
SMILES,Pol eta inh-1,Pol kappa inh-1,WRN inhibitor,POLI inh,Pol beta inh,FEN1 inhibitor,Pol iota confirm,Pol kappa inh-2,Pol eta inh-2,others
CCn1c2ccccc2c2cc(CN3CCN(Cc4ccc(Br)cc4)CC3)ccc21,-14%,-23%,x,-19%,6%,u,x,x,x,
COc1ccc(OC)c2c(=O)cc(C(=O)O)[nH]c12,-10%,-1%,-26%,159%,-26%,1%,x,x,x,
Cc1[nH][nH]c(=O)c1C(c1ccc(-c2ccc(C(=O)O)cc2)o1)c1c(C)[nH][nH]c1=O,u,-34%,u,4.5µM*,25µM*,-21%,60*,x,u,
CCn1c(SCC(=O)N/N=C/C(C)=C/c2ccco2)nnc1-c1ccccc1,89µM*,u,u,u,u,-21%,60*,x,u,
Cc1ccc(CNC(=O)c2ccc(-n3c(C)cc4c3CCCC4)cc2)cc1,-11%,-5%,x,-7%,13%,-8%,x,x,x,
COc1cc(/C=C(\C#N)c2nc3ccccc3s2)cc([N+](=O)[O-])c1O,u,89µM*,u,u,40µM*,u,75*,x,76*,
O=C(O)CCCCCN1C(=O)/C(=C/c2cn(-c3ccccc3)nc2-c2cccs2)SC1=S,u,u,u,u,x,-9%,34*,u,x,
COc1ccc(CN2CCc3c(c(=O)n4ncc(C(=O)N5CCN(c6ccccc6OC)CC5)c4n3C)C2)cc1,13%,-12%[60.1 µM],x,-1%,1%,15%,x,x,x,
COc1ccc(-c2cc3ccccc3oc2=O)cc1NC(=O)c1ccc([N+](=O)[O-])o1,u,-11%,-21%,-4%,u,7%,x,x,x,
CCc1ccc(S(=O)(=O)/N=C2\C=C(Nc3ccc(C(=O)O)cc3)C(=O)c3ccccc32)cc1,28µM*,-8%,-18%[11.6 µM],11µM*,-30%,-31%,19*,u,21*,GALK confirm=u;Redox cycling=12µM*;HEK293 tox=11µM*
Cn1nc(-c2ccccn2)nc2c(=O)n(C)c(=O)nc1-2,0.71µM*,6%,-8%,-96%,u,-5%,x,x,x,PGK validate=1.6µM*;GALK confirm=2.7µM*;Redox cycling=2.7µM*;HEK293 tox=4µM*
O=C1C=C(Nc2cccc3cccnc23)c2ccccc2C1=O,50µM*,u,-18%[57.1 µM],18µM*,u,50µM*,u,x,u,
Cc1cc(N/N=C/c2ccc(O)cc2)nc(NS(=O)(=O)c2ccccc2)n1,20µM*,u,-28%[57.1 µM],u,18µM*,-7%,x,x,u,PGK validate=5.2µM*
O=C(CNC(=O)c1ccc(S(=O)(=O)N2CCCCC2)cc1)N/N=C/c1ccco1,-4%,-9%,-21%[11.6 µM],u,3%,-8%,12*,x,x,
Nc1ccc2cc3ccccc3cc2c1,-8%,10%,0%,50%,x,1%,x,x,x,
CCOc1ccc(NC(=O)c2c(NCc3cccnc3)sc3c2CCC(C)C3)cc1 (configuration not stated),-16%,-11%[60.1 µM],x,3%,11%,-15%,x,x,x,
Cc1ccc(CN(Cc2cccn2-c2nnc(N3CCCC3=O)s2)C(=O)Nc2ccccc2C(F)(F)F)cc1,-27%,0%,x,9%,29%,u,x,x,x,
Cc1cccc2c1NC(=O)C2=O,8.9µM*,50µM*,28µM*,8.9µM*,x,u,42*,15*,17*,
Cc1cc[n+](-c2[nH]c(=O)sc2/C=N/N=C(\[O-])c2ccncc2)cc1,79µM*,u,0%[11.6 µM],40µM*,u,-27%,53*,x,76*,
O=C(O)CCCCCN1C(=O)/C(=C\c2cn(-c3ccccc3)nc2-c2cccs2)SC1=S,45µM*,u,-16%[11.6 µM],u,-68%,-5%,34*,x,u,
CCCc1nc2c(=O)n(C)c(=O)nc-2n(C)n1,0.89µM*,6%,-31%,-97%,u,-6%,1.5*,x,2.7*,PGK validate=1.5µM*;GALK confirm=0.94µM*;Redox cycling=0.67µM*;HEK293 tox=10µM*
COc1ccc(C(=O)/C=C/c2ccccc2)c(O)c1,-1%,-1%,-9%,u,-2%,-19%,x,x,x,
Cc1c(C)n(C(=O)CSc2nc3ccccc3[nH]2)c2ccccc12,u,u,u,u,8.9µM*,-9%,u,x,38*,
